# Results from PubChem BioAssay.
# For some of these results: Potency and affinity values are given separately. Inconclusive results are not listed. Calls of active or inactive are those of the source. Unless noted, how the calls were made is not given here.
# What was measured:
# [1] = C. neoformans lysis by adenylate kinase leakage – AK release luminescence, cherry-picks, dose response (AID 687000;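 active means fitted dose curve reaches 40% lysis signal rise at or below the highest valid concentration tested for that sample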;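 further: luminescent detection of adenylate kinase leaking from lysed yeast; 0% = median neutral control signal and 100% = double that signal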); conditions: 4 h; series mostly up to 15 µM
# [2] = viability loss in HepG2 hepatoma cells – cell-based, cherry-picks, set 2, cytotoxicity control, dose response (AID 687002;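 active means a dose-response fit showing signal loss, with half-maximal concentration no higher than twice the top tested dose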); conditions: ATP luminescence (CellTiter-Glo), 48 h; series mostly up to 26 µM
# [3] = biological target: Adenosylmethionine-8-amino-7-oxononanoate aminotransferase (Mycobacterium tuberculosis (strain ATCC 25618 / H37Rv)) (UniProt P9WQ81); test: inhibition of purified M. tuberculosis BioA – biochemical, plate reader, cherry-pick samples, dose response (AID 651683); conditions: purified M. tuberculosis BioA enzyme; series mostly up to 10 µM
# [4] = test system: XIP peptide (Xip251-270) binding; test: XIP fragment 251-270 binding compounds – biochemical, small-molecule microarray, fluorescence 635/667 nm, 0.1 µg/mL protein, primary screen (AID 1182); conditions: fluorescent protein binding, 635 nm; higher = more signal, called active from +8 up or from −8 down unless noted
# [5] = test system: XIP peptide (Xip251-270); test: compounds binding XIP fragment 251-270 – biochemical, small-molecule microarray, fluorescence 635/667 nm, 0.5 µg/mL protein, primary screen (AID 1183); conditions: fluorescence 635 nm, higher = more signal
# [6] = blood-stage malaria parasite viability loss – strain 3D7, DAPI fluorescence, 100 nL, primary screen (AID 1184);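 further: parasites grown inside human red blood cells in medium with human serum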; conditions: P. falciparum 3D7 growth, 3 d, higher = more signal
# [7] = biological target: Homeobox protein Hox-A13 (Mus musculus) (UniProt Q62424); test: disruptors of Hoxa13 oligonucleotide interaction – biochemical, fluorescence polarization, labeled oligonucleotide, primary screen (AID 1185); conditions: Hoxa13:DNA binding, 15 min; higher = more signal, called active from +8 up or from −8 down unless noted
# [8] = blockers of DNA damage checkpoint Chk1 activation – imaging, HeLa, hydroxyurea, phospho-Chk1 antibody, percent positive cells, primary screen (AID 1186); conditions: hydroxyurea-induced phospho-Chk1 immunofluorescence imaging, higher = more signal
# [9] = blockers of DNA damage checkpoint Chk1 activation – imaging, HeLa, hydroxyurea, phospho-Chk1 nuclear intensity, primary screen (AID 1187); conditions: hydroxyurea-induced phospho-Chk1 immunofluorescence imaging, higher = more signal
# [10] = fungal growth arrest, C. neoformans – Alamar Blue, cherry-picks, dose response (AID 686998;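 active means falling signal with fitted half-maximal potency no higher than twice the top valid tested dose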); conditions: Cryptococcus neoformans growth, 24 h; series mostly up to 35 µM
# Adenosylmethionine-8-amino-7-oxononanoate aminotransferase (Mycobacterium tuberculosis (strain ATCC 25618 / H37Rv)), sequence (P9WQ81 whole entry, looked up, the tested form may be a part): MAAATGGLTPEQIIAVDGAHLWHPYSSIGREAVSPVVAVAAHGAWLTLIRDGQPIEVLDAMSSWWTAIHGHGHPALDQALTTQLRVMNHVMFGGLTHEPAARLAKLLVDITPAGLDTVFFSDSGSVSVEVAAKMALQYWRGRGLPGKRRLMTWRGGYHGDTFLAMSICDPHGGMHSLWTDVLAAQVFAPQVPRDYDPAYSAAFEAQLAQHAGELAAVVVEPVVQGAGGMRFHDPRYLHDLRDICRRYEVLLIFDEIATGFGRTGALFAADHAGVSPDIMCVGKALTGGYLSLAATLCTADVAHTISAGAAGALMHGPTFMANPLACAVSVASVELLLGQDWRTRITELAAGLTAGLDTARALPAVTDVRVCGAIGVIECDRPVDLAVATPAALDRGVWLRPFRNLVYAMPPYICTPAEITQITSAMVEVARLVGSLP
# Homeobox protein Hox-A13 (Mus musculus), sequence (Q62424 whole entry, looked up): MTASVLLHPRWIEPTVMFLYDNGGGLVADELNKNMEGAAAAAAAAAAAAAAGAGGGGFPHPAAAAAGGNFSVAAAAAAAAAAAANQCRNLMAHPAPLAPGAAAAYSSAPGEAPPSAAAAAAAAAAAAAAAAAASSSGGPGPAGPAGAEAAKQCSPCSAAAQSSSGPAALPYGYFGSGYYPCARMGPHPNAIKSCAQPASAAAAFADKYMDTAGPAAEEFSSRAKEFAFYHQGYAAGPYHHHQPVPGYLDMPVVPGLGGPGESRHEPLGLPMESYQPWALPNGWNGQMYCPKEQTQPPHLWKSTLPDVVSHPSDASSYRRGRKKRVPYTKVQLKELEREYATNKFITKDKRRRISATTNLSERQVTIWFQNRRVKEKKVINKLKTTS
structure (smiles),measurement,setting,value
O=c1[nH]c(CN2CC=C(c3ccccc3)CC2)nc2cc(C(F)(F)F)ccc12,outcome,[1],inactive
same,outcome,[2],inactive
Nc1cc(C(=O)O)ccc1Nc1ccccc1,outcome,[3],inactive
CCOC(=O)[C@H]1CC=C2C(=O)Oc3ccccc3[C@@H]21,composite z-score,[4],0.23 (inactive)
same,composite z-score,[5],0.637
same,z-score,[6],-0.654
same,z-score,[7],-2.72 (inactive)
same,z-score,[8],0.466 (inactive)
same,z-score,[9],0.0685 (inactive)
C=C(CC1(C(C)NP(=O)(c2ccccc2)c2ccccc2)CC1)c1ccccc1 (centres undefined),composite z-score,[4],-0.131 (inactive)
same,composite z-score,[5],0.858
same,z-score,[6],-1.1
same,z-score,[7],-5.49 (inactive)
same,z-score,[8],0.137 (inactive)
same,z-score,[9],0.321 (inactive)
N#Cc1ccc(-c2ccc3c(c2)[C@@H]2[C@@H](CCN2C(=O)c2ccc(F)cc2)[C@@H](CO)N3)cc1,outcome,[3],inactive
O=C(C[C@H]1C[C@H]2c3cc(NC(=O)c4cccnc4)ccc3O[C@H]2[C@H](CO)O1)NCc1ccccn1,outcome,[3],inactive
OCc1ccc(C2=CC(C3CC3)N(Cc3sc4ccccc4c3Cl)CC2)cc1 (centres undefined),composite z-score,[4],1.51 (inactive)
same,composite z-score,[5],0.625
same,z-score,[6],-3.04
same,z-score,[7],3.12 (inactive)
same,z-score,[8],-0.6 (inactive)
same,z-score,[9],-0.744 (inactive)
O=C(c1ccncc1)N1CC[C@@H]2[C@@H](CO)Nc3ccc(Br)cc3[C@@H]21,outcome,[3],inactive
CN1c2ccc(-c3cccc(F)c3)cc2[C@@H]2[C@@H](CCN2C(=O)c2ccncc2)[C@H]1CO,outcome,[3],inactive
C[C@H]1CN([C@@H](C)CO)C(=O)CCCn2nncc2CO[C@H]1CN(C)C(=O)Oc1cccc2ccccc12,outcome,[10],inactive
same,outcome,[1],inactive
same,outcome,[2],inactive
O=P(c1ccccc1)(c1ccccc1)N1CC2(CC2)CC(O)(c2ccccc2)C1 (centres undefined),composite z-score,[4],0.115 (inactive)
same,composite z-score,[5],0.725
same,z-score,[6],0.45
same,z-score,[7],-2.7 (inactive)
same,z-score,[8],0.37 (inactive)
same,z-score,[9],0.613 (inactive)
